Results filed as inconclusive are left out. Active and inactive are the calls of the source. Rule for the calls, unless noted: active = hit-call score of the fitted dose curve at least 0.9, where 1 is the maximum; inactive = score below 0.9.
How the values were obtained:
[1] = target: Glucocorticoid receptor (Homo sapiens) (UniProt P04150); test: ATG_GR_TRANS: Attagene TRANS-FACTORIAL HepG2 Assay for human Glucocorticoid Receptor (GR) (AID 2282978; active = hit-call score of the fitted dose curve at least 0.9, where 1 is the maximum;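 note: activators score as hits since higher reporter transcript over DMSO is fitted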); settings: HepG2 Attagene TRANS GR reporter, mRNA transcription
Method in brief: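 HepG2 cells transiently transfected with multiplexed reporter units in which chimeric NR-GAL4 proteins drive GAL4-UAS reporters; 24 h compound exposure. Reporter mRNA measured by RT-PCR, 6-FAM labelling, HpaI digestion and capillary electrophoresis; gain-of-signal fitted versus DMSO.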

[2] = ATG_M_06_TRANS: Attagene TRANS-FACTORIAL HepG2 Assay for M06 Transcription Factor (Internal Marker) (AID 2282983; active = hit-call score of the fitted dose curve at least 0.9, where 1 is the maximum;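 note: reporter transcript level by RT-PCR then capillary electrophoresis fluorescence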); settings: HepG2 Attagene TRANS M06 internal marker reporter
Method in brief: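 Internal-marker background readout from a multiplexed TRANS reporter system in HepG2; 24 h dosing; mRNA induction quantified by RT-PCR plus capillary electrophoresis fluorescence; DMSO as negative control and baseline.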

[3] = ATG_NFI_CIS: Attagene CIS-FACTORIAL HepG2 Assay for human Nuclear Factor I (NFI) (AID 2282989); settings: HepG2 cis-regulatory reporter, NFI response element transcription; actives raise or lower the signal
Method in brief: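 Cells: human liver HepG2, transiently transfected with promoter-regulated reporter transcription units. Exposure 24 h. Detection: fluorescent RT-PCR products separated by capillary electrophoresis, normalised to DMSO negative control.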

[4] = ATG_NF_kB_CIS: Attagene CIS-FACTORIAL HepG2 Assay for human Nuclear Factor Kappa B (NF-kB) (AID 2282991); settings: HepG2 Attagene cis-factorial NF-kB reporter mRNA; actives raise or lower the signal
Method in brief: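 HepG2 cells transiently transfected with multiplexed cis-element reporter units measuring endogenous transcription factor activity; reporter mRNA read 24 h after dosing by RT-PCR, fluorescent labelling, HpaI digestion and capillary electrophoresis. Bidirectional fit against DMSO baseline.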

[5] = ATG_NRF2_ARE_CIS: Attagene CIS-FACTORIAL HepG2 Assay for human Nuclear Factor Erythroid 2 Related Factor 2 (NFR2) response to Antioxidant Response Elements (ARE) (AID 2282992); settings: HepG2 Attagene ARE/NRF2 reporter, transcription factor activity; actives raise or lower the signal;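 for AC50: reporter mRNA level measured by RT-PCR and capillary electrophoresis fluorescence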
Method in brief: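 HepG2 cells transiently transfected with multiplexed cis-element reporter constructs, 24 h after chemical dosing; reporter mRNA quantified by RT-PCR, fluorescent primer extension, HpaI digestion and capillary electrophoresis. Bidirectional fit relative to DMSO.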

[6] = ATG_Oct_MLP_CIS: Attagene CIS-FACTORIAL HepG2 Assay for human Octamer-Binding Transcription Factor (Oct) (AID 2282993); settings: HepG2 Attagene cis-factorial Oct reporter, mRNA; actives raise or lower the signal
Method in brief: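 HepG2, transient MRTU transfection, cis promoter elements; 24 h dosing; RT-PCR/CE fluorescence read-out of reporter mRNA; fit both directions vs DMSO.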

[7] = target: Cellular tumor antigen p53 (Homo sapiens) (UniProt P04637); test: ATG_p53_CIS: Attagene CIS-FACTORIAL HepG2 Assay for human p53 Transcription Factor (AID 2282994); settings: HepG2 p53 cis-element reporter, Attagene mRNA; actives raise or lower the signal
Method in brief: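 HepG2 cells transiently transfected with cis-regulated multiple reporter transcription units, dosed 24 h. Reporter mRNA measured by RT-PCR, 6-FAM primer extension, HpaI digestion and capillary electrophoresis; bidirectional fit relative to DMSO.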

[8] = BSK_3C_TissueFactor: BioMAP Diversity Plus: 3C Assay for Tissue Factor Biomarker Activity (AID 2282997); settings: BioMAP 3C HUVEC, tissue factor biomarker readout; actives raise or lower the signal
Method in brief: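 Endothelial monolayers (human umbilical vein, primary) are dosed, incubated 24 h, and assayed for Tissue Factor by ELISA; DMSO serves as negative control for bidirectional fitting.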

[9] = BSK_3C_uPAR: BioMAP Diversity Plus: 3C Assay for Urokinase-type plasminogen activator receptor (uPAR) Biomarker Activity (AID 2282998); settings: BioMAP 3C HUVEC, uPAR biomarker ELISA; actives raise or lower the signal
Method in brief: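 A multiplexed primary-cell system built on human umbilical vein endothelium was used, with chemical present for 24 h before reading. Cell-surface uPAR was detected by ELISA; signal change in either direction counted against DMSO.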

[10] = BSK_3C_VCAM1: BioMAP Diversity Plus: 3C Assay for Vascular cell adhesion molecule 1 (VCAM1) Biomarker Activity (AID 2282999); settings: BioMAP 3C HUVEC, VCAM1 ELISA, cytokine-stimulated; actives raise or lower the signal
Method in brief: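 Endothelial cells from human umbilical vein are treated with test chemical. At 24 h, VCAM-1 is measured by ELISA, and responses in either direction are fitted relative to DMSO.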

[11] = BSK_4H_Eotaxin3: BioMAP Diversity Plus: 4H Assay for Eotaxin 3 Biomarker Activity (AID 2283000); settings: primary human endothelial cells (HUVEC); actives raise or lower the signal
Method in brief: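 ELISA quantitation of CCL26 (Eotaxin-3) protein from chemically dosed human vascular endothelial cells at 24 h; increases and decreases both scored relative to DMSO-treated baseline.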

[12] = target: Oxysterols receptor LXR-alpha (Homo sapiens) (UniProt Q13133); test: ATG_LXRa_TRANS: Attagene TRANS-FACTORIAL HepG2 Assay for human Liver X Receptor alpha (LXRa) (AID 2282980; active = hit-call score of the fitted dose curve at least 0.9, where 1 is the maximum); settings: HepG2 Attagene TRANS reporter, LXRa transactivation
Method in brief: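 In this multiplexed TRANS system, compounds act on HepG2 cells carrying GAL4-UAS reporter units and a receptor-GAL4 fusion for 24 h. Induced reporter RNA is amplified, fluorescently labelled and sized by capillary electrophoresis, with DMSO as baseline.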

[13] = target: Oxysterols receptor LXR-beta (Homo sapiens) (UniProt P55055); test: ATG_LXRb_TRANS: Attagene TRANS-FACTORIAL HepG2 Assay for human Liver X Receptor beta (LXRb) (AID 2282981; active = hit-call score of the fitted dose curve at least 0.9, where 1 is the maximum); settings: HepG2 Attagene TRANS GAL4-LXRb reporter, mRNA
Method in brief: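 Transient transfection HepG2 (multiplexed RTUs, GAL4-UAS); NR-Gal4 chimera; 24 h exposure; RNA → RT-PCR → 6-FAM primer extension → HpaI → CE; increase vs DMSO.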

[14] = ATG_M_32_TRANS: Attagene TRANS-FACTORIAL HepG2 Assay for M32 Transcription Factor (Internal Marker) (AID 2282984; active = hit-call score of the fitted dose curve at least 0.9, where 1 is the maximum;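 note: transcript level of a background control reporter unit measured by RT-PCR and capillary electrophoresis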); settings: HepG2 Attagene TRANS M32 internal marker reporter
Method in brief: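 Measures reporter mRNA induction in human HepG2 liver cells after 24 h chemical treatment. Transcripts from transiently transfected GAL4-UAS reporter units are amplified, fluorescently labelled and sized by capillary electrophoresis; gain of signal relative to DMSO.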

[15] = target: Nuclear receptor subfamily 4 group A member 2 (Homo sapiens) (UniProt P43354); test: ATG_NURR1_TRANS: Attagene TRANS-FACTORIAL HepG2 Assay for human Nuclear Receptor Related Protein 1 (NURR1) (AID 2282985; active = hit-call score of the fitted dose curve at least 0.9, where 1 is the maximum); settings: HepG2 Attagene TRANS reporter, mRNA readout
Method in brief: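 Transient transfection of HepG2, human liver cells, with multiple GAL4-UAS reporter transcription units. Cells dosed 24 h, RNA isolated, reverse-transcribed, PCR-amplified, FAM-labelled, HpaI-digested, sized by capillary electrophoresis. DMSO served as negative control.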

[16] = target: Nuclear respiratory factor 1 (Homo sapiens) (UniProt Q16656); test: ATG_NRF1_CIS: Attagene CIS-FACTORIAL HepG2 Assay for human Nuclear Respiratory Factor 1 (NRF1) Orphan Gene (AID 2282987); settings: HepG2 NRF1 cis-element reporter, Attagene multiplex; actives raise or lower the signal
Method in brief: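 HepG2 cells transiently transfected with multiple reporter transcription units under cis-regulatory promoter control, so endogenous transcription-factor activity is read. After 24 h compound exposure, reporter mRNA quantified by RT-PCR, fluorescent labelling, HpaI digestion and capillary electrophoresis; bidirectional fitting versus DMSO.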

[17] = target: Myc proto-oncogene protein (Homo sapiens) (UniProt P01106); test: ATG_Myc_CIS: Attagene CIS-FACTORIAL HepG2 Assay for human Myelocytomatosis (Myc) Proto-Oncogene Transcription Factor (AID 2282990); settings: HepG2, Attagene cis-reporter transcription factor activity; actives raise or lower the signal
Method in brief: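 HepG2, transient MRTU transfection (cis promoters, endogenous TFs); 24 h dosing; TriZol RNA → oligo(dT) RT → PCR → 6-FAM primer extension → HpaI cut → CE. Bidirectional fit vs DMSO.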

[18] = target: Transcriptional activator Myb (Homo sapiens) (UniProt P10242); test: ATG_Myb_CIS: Attagene CIS-FACTORIAL HepG2 Assay for human Myeloblastosis (Myb) Proto-Oncogene Transcription Factor (AID 2282986); settings: HepG2 Attagene CIS-FACTORIAL Myb reporter transcription; actives raise or lower the signal
Method in brief: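 HepG2 cells were transiently transfected with cis-regulated multiple reporter transcription units reflecting endogenous Myb activity, then exposed to compound for 24 hours. Reporter mRNA was measured by RT-PCR with capillary electrophoresis; bidirectional fitting versus DMSO baseline.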

[19] = target: Bile acid receptor (Homo sapiens) (UniProt Q96RI1); test: ATG_FXR_TRANS: Attagene TRANS-FACTORIAL HepG2 Assay for Farnesoid X Receptor (FXR) (AID 2282979; active = hit-call score of the fitted dose curve at least 0.9, where 1 is the maximum;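 note: hits raise reporter mRNA above DMSO so AC50 marks FXR activation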); settings: HepG2 Attagene TRANS FXR-GAL4 reporter transcription
Method in brief: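 After 24 h chemical treatment of transfected HepG2 cells, GAL4-UAS reporter transcripts driven by an exogenous FXR-GAL4 fusion were measured by RT-PCR and capillary electrophoresis. Increases over DMSO were fitted.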

Measured: AC50

Nuclear respiratory factor 1 (Homo sapiens), sequence (Q16656 whole entry, looked up): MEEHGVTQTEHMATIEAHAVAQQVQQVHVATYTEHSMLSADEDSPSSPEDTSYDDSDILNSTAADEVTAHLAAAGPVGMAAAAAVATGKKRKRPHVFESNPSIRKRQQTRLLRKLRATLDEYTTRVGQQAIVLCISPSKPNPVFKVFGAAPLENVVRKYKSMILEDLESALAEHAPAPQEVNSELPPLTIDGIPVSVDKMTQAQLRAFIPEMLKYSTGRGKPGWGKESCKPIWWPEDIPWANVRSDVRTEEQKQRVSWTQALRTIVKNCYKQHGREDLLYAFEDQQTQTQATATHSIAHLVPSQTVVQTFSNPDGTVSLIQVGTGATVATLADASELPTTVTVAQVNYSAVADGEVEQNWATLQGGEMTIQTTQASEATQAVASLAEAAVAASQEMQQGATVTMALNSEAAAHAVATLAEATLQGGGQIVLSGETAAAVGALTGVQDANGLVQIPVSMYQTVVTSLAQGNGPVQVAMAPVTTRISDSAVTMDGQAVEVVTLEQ
Glucocorticoid receptor (Homo sapiens), sequence (P04150 whole entry, looked up, the tested form may be a part): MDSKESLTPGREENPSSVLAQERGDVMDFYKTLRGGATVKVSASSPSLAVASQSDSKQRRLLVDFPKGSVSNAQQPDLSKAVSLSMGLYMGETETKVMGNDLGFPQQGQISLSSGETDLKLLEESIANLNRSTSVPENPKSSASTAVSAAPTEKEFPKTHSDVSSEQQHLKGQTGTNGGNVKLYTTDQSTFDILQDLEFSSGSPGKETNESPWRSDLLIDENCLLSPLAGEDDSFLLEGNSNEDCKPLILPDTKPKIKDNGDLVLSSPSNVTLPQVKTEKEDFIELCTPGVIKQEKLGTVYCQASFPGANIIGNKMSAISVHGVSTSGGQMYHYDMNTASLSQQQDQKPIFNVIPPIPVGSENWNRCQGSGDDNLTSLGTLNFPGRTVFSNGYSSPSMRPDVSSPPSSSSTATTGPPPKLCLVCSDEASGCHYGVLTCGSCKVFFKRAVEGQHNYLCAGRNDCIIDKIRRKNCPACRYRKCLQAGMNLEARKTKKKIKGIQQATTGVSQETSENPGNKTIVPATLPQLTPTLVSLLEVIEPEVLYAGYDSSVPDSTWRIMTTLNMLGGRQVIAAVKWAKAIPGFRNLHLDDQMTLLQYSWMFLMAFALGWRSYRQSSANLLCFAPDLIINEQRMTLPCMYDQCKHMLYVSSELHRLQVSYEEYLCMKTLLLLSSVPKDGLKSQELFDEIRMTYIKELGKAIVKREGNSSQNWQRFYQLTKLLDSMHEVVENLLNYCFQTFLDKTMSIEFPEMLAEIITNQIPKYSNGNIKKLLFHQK
Oxysterols receptor LXR-alpha (Homo sapiens), sequence (Q13133 whole entry, looked up, the tested form may be a part): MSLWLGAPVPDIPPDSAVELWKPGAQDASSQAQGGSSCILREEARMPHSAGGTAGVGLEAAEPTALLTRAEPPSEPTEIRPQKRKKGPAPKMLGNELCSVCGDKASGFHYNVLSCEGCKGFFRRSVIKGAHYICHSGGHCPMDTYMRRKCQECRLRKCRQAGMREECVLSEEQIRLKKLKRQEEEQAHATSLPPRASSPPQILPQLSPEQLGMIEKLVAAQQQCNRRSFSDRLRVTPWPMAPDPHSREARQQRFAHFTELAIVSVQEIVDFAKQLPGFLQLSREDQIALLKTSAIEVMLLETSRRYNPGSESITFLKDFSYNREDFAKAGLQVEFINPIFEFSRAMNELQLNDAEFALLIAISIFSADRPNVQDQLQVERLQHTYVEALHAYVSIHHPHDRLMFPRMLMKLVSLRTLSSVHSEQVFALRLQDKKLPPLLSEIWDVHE
Transcriptional activator Myb (Homo sapiens), sequence (P10242 whole entry, looked up): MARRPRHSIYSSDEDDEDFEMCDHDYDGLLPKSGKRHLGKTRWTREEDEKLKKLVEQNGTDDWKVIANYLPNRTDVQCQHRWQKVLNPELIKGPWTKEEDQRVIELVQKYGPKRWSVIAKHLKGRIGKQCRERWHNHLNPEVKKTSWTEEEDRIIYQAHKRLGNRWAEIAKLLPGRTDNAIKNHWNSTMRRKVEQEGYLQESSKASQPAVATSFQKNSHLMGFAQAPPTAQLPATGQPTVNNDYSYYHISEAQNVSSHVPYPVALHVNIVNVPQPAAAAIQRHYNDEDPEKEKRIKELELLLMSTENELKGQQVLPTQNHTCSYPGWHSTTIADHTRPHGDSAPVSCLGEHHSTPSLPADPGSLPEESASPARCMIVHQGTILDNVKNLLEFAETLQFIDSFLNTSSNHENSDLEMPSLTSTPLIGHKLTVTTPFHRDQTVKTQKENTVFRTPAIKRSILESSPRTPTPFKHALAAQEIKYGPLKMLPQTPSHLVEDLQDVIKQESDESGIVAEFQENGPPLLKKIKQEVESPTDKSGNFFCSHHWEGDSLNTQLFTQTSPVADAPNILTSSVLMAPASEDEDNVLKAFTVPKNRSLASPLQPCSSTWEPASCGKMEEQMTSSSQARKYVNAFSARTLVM
Nuclear receptor subfamily 4 group A member 2 (Homo sapiens), sequence (P43354 whole entry, looked up, the tested form may be a part): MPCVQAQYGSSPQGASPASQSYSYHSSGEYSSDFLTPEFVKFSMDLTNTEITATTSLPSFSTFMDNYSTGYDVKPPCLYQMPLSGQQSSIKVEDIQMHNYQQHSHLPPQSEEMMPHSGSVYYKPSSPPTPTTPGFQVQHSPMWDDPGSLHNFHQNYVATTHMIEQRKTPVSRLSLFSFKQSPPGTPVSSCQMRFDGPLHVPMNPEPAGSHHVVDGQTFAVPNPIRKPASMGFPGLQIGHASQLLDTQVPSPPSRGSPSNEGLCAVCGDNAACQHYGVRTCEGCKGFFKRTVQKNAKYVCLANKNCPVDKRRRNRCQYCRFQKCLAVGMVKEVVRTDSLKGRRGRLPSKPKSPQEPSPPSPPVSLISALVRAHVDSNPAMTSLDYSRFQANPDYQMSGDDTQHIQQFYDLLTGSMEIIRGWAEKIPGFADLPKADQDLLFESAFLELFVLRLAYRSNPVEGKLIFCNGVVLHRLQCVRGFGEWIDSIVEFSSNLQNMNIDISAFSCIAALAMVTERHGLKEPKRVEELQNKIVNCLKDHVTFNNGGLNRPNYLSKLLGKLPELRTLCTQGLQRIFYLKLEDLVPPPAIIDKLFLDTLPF
Cellular tumor antigen p53 (Homo sapiens), sequence (P04637 whole entry, looked up): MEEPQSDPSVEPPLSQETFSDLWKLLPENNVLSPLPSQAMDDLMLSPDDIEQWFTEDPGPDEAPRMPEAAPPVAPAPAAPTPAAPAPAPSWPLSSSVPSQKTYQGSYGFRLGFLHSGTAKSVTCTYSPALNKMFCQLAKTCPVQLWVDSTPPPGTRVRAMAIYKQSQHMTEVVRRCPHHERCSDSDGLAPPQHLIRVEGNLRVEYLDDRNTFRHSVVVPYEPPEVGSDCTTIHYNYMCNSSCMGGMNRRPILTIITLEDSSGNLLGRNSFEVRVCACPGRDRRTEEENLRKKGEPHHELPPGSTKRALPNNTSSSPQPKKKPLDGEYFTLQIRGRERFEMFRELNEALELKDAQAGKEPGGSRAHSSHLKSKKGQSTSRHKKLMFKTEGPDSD
Oxysterols receptor LXR-beta (Homo sapiens), sequence (P55055 whole entry, looked up, the tested form may be a part): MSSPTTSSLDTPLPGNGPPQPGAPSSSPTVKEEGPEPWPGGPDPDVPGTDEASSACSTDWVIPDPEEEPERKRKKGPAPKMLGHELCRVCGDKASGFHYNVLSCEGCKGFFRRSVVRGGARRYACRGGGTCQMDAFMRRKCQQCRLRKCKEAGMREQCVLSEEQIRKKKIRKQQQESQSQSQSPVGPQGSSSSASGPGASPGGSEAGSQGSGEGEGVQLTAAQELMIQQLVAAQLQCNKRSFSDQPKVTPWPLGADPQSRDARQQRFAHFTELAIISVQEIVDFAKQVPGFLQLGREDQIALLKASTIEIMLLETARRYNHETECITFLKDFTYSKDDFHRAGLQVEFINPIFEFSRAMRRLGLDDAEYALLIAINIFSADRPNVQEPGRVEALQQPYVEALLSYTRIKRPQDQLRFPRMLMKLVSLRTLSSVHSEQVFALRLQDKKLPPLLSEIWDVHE
Bile acid receptor (Homo sapiens), sequence (Q96RI1 whole entry, looked up, the tested form may be a part): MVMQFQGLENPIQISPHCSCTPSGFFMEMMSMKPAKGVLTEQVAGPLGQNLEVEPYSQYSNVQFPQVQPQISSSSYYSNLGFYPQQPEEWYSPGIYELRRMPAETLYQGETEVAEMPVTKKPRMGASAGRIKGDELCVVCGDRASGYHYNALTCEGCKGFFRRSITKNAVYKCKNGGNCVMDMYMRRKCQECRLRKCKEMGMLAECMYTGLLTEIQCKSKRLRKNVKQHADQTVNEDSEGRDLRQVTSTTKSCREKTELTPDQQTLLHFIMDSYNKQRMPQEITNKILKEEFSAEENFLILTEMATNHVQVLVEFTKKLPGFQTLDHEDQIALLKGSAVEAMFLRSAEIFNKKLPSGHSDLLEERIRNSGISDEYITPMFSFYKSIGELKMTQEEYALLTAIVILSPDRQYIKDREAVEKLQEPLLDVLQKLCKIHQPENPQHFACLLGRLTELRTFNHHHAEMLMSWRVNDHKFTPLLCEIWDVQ
Myc proto-oncogene protein (Homo sapiens), sequence (P01106 whole entry, looked up): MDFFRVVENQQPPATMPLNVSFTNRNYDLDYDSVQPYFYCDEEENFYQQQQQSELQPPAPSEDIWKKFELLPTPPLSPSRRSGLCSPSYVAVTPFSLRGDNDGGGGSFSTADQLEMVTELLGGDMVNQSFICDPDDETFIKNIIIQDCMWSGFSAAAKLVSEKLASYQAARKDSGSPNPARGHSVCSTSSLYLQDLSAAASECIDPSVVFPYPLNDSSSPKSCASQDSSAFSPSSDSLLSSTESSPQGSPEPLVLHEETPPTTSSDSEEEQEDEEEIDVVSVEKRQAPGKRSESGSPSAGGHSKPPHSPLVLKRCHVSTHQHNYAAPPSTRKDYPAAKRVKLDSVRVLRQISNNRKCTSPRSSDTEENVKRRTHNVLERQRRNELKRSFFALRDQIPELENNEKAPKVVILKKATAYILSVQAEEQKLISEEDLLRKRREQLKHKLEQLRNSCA

CCCCCCCCCCC
inactive: [1] | [2] | [3] | [4] | [5] | [6] | [7] | [8] | [9] | [10] | [11]

COC(=O)c1ccc(O)cc1
inactive: [12] | [13] | [2] | [14] | [15] | [16] | [3] | [4] | [5] | [6] | [7] | [8] | [9] | [10] | [11]

CCCCC(CC)COC(=O)CC(C(=O)OCC(CC)CCCC)S(=O)(=O)O (stereo unspecified)
active: [5] 11.1 µM | [8] 31.8 µM | [9] 31.1 µM | [10] 38.9 µM | [11] 36.5 µM
inactive: [1] | [12] | [2] | [15] | [3] | [17] | [4] | [6] | [7]

Cc1oc(-c2ccccc2)nc1CCOc1cccc2c1ccn2CCC(=O)O
inactive: [1] | [13] | [14] | [15] | [18] | [3] | [4] | [6] | [7] | [8] | [9] | [10] | [11]
active: [5] 31.4 µM

CCOC(=O)C(C)(C)Oc1ccc(Cl)cc1
inactive: [19] | [12] | [14] | [15] | [18] | [16] | [3] | [4] | [5] | [6] | [7] | [8] | [9] | [10] | [11]

COc1ccc(C)cc1N
inactive: [1] | [12] | [13] | [2] | [15] | [16] | [3] | [4] | [5] | [6] | [7] | [8] | [9] | [10] | [11]

CC1(C)CC(N=C=O)CC(C)(CN=C=O)C1 (stereo unspecified)
inactive: [19] | [13] | [2] | [14] | [15] | [18] | [16] | [3] | [17] | [4] | [5] | [6] | [7] | [8] | [9] | [10] | [11]

From PubChem BioAssay (EPA / NIEHS)
